The full ranking holds about 59,000 sequences; the median of the read-out is about -0.00055, and the lowest 2% start at about -2. This excerpt belongs to a sample that is enriched for the lowest values.

This assay is described as follows: Identification of proteins required for the processing of the EWS-FLI1 nascent transcript.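 Further: robust z of luciferase light less the median z of siRNAs with the same seed.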 Conditions: TC32 Ewing sarcoma NR0B1-luc vs CMV-luc (EWS-FLI1 target promoter against control promoter), 48 h; screened at 20 nM (by protocol). The procedure, abridged:
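Readout: OneGlo luminescence, 48 h post-transfection, TC32-NR0B1-luc vs TC32-CMV-luc in parallel. siRNA 20 nM final, RNAiMax lipid, 600 cells/well; z-score-MAD transformed, then seed-adjusted.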
Take AUAGAUAUGUUCACAAGUG against UNC119B: the seed-corrected z-score amounted to 0.327.

In turn, UGAGUUUCUUCUCCGUUCU against C11orf97 gave a seed-corrected z-score of -3.81.

UGUAUUACAAUAUUCCUUC against LACE1 yielded a seed-corrected z-score of -0.00635.

For UGAUCUGUGACUGCUCUUC against AP2M1, the seed-corrected z-score was -2.2.

On to UGAAUCAAAUGAUCUGACC against RAB9A, for which the seed-corrected z-score turned out to be 0.786.

Regarding UAAGGCUCCAGCAUAACAG against MIR924HG, the seed-corrected z-score was 0.428.

As for AUUAUGAGCAUGCAGGUUC against ANKRD6, the seed-corrected z-score was determined as 1.1.

Take UUCACUUUCAGAUCGGGAC against C18orf25: the seed-corrected z-score amounted to -1.35.

In turn, UAAGCUUUUAUUGUGAAUG against GRP registered a seed-corrected z-score of -2.97.

Turning to UUUAUAAAGAGGGUGGAUC against SGCB, the seed-corrected z-score was -0.0761.

UUUAUAGUUGGUUAGGUUC against EPB42 came in with a seed-corrected z-score of -0.0918.

Sequence UCUGGUUCCUCUUUAAGUG against RPL27A displayed a seed-corrected z-score of -3.53.

As to UCCAGAUUCAAAAUGUCUU against NKX2-3, the seed-corrected z-score was 0.184.

AUAGUUAAUUGAAUUUCGG against BMPR2 registered a seed-corrected z-score of -0.638.

For the sequence UCACAGAGCAGAUGGGUUC against PTPN7, the seed-corrected z-score is -0.424.

The sequence UUCUUGAUCUUGGAUCUUU against DLX5 came in with a seed-corrected z-score of -0.846.

On to UGACCUCCAACACUAGUGC against VPS8, for which the seed-corrected z-score was 0.213.

With AAUGUUAACGAUGAAGAAG against ADRB2, the seed-corrected z-score turned out to be 0.292.

In the case of AUCCAGUUAAUUCCAGAUG against NUDT1, the seed-corrected z-score is -3.9.

The sequence UAACAUCUUCGAACUGCGG against MAU2 yielded a seed-corrected z-score of -1.35.

Consider UUUCCGAAAAUUUAGUGGG against ATAD2, for which the seed-corrected z-score is 0.659.

Consider AUAGUAAUCAUCCAGAGCA against ARHGEF35, for which the seed-corrected z-score was -0.685.

Sequence UUAGCUAGAGUUUUCAACC against MLLT11 yielded a seed-corrected z-score of 0.312.

Take UAUGUAACUUUGAUGAGAG against CEACAM22P: the seed-corrected z-score stood at 0.0194.

As to UAUUGAACUUCAAGGGUCG against EFTUD2, the seed-corrected z-score is -2.91.

For the sequence UUUUCUGCCUGAUCUAACU against MAP3K7CL, the seed-corrected z-score is 0.11.

With UCUUCGUCUGGGUCGUUUG against SIGLEC6, the seed-corrected z-score was -0.384.

In turn, AAUGGUCUUGUGAAUGGUC against LSM12 gave a seed-corrected z-score of -2.08.

With UUUCCGUACAUUGUGGUCC against ATP13A5, the seed-corrected z-score worked out at 0.276.

Take UAGGUAAGGACGGAAACGC against ZPBP2: the seed-corrected z-score was 0.591.

In turn, UUAGUUCCAUUUCCUACUC against TEX38 gave a seed-corrected z-score of -0.404.

Turning to AAUGAUAUCUGUGAUCGCC against RABGEF1, the seed-corrected z-score is -0.242.

In turn, UGACUGGAUAUAUCCACUG against RAB20 had a seed-corrected z-score of 0.37.

For UACGGUAUGACUUUCGUUG against RPL23, the seed-corrected z-score is -2.37.

In turn, UAGUGUACAAGGGUCAGGC against TSPAN17 registered a seed-corrected z-score of 0.12.

UCACAAAACACUUUGCCGU against LIMD1 yielded a seed-corrected z-score of 0.194.

UUUGGUUUGAGCAGUCAAG against COMMD1 yielded a seed-corrected z-score of -2.03.

For UCCAGGUCAAGGGUAACGG against KIF7, the seed-corrected z-score is -0.853.

UUCUGAUUCCCAAACAGUG against COMMD8 showed a seed-corrected z-score of -1.88.

As for UUUCUAGCUAAGGUCAAAC against SHOC2, the seed-corrected z-score is -0.857.

AGGGUAUUUACCUUCUUGC against LOC729696: the seed-corrected z-score is -2.56.

As for UUGGUGGUGAACAUAGGGA against TAL1, the seed-corrected z-score was -0.201.

The sequence AAGGUUGAGAGAUGUAGCU against SPANXA1 displayed a seed-corrected z-score of 1.05.

Sequence AAUAUAACGACUAAUGUCC against CTNNBIP1 showed a seed-corrected z-score of 0.971.

Sequence AUAGGGAUCUGAAAGUCCG against SYT4 registered a seed-corrected z-score of 0.582.

On to AGUGGAGUUAGAUAGUUGG against KDM6A, for which the seed-corrected z-score was -4.37.

UUUGUAACAUCAAUCAGAG against EXOC4 had a seed-corrected z-score of 0.287.

Sequence UCAUUAGACAUAACAUUGC against ALG13 showed a seed-corrected z-score of 0.117.

Take UCAAUUCCCAGGGUAAAGG against PIGN: the seed-corrected z-score was -2.84.

Regarding UCGUUUUUGACUACCAGGG against PHKB, the seed-corrected z-score was found to be 0.853.

Turning to UUCAUUAUGUGGAACAUAC against CYP19A1, the seed-corrected z-score is -1.02.

In turn, UGGUUGUUAAAGGUCAUGG against HIPK2 returned a seed-corrected z-score of -2.07.

With UUUGGGCCUGCUGAAAUUG against RNF148, the seed-corrected z-score was 0.493.

For the sequence UUCGGGUCCACUGAUUUCC against CHMP4B, the seed-corrected z-score is -1.35.

Consider UUGAUGGAUAGUCAUCACG against RBMX, for which the seed-corrected z-score is -0.224.

With AAAGAUUAAGGUACCAUAG against OR5J2, the seed-corrected z-score was 0.72.

UAAUUGAACUGAUCCAGUC against WDR12 yielded a seed-corrected z-score of -0.242.

Sequence AUGACUUUUAGUGUAAUCC against LOC439994 showed a seed-corrected z-score of -2.2.

UUAAGUAUUGGAUUUCAUA against DEFB116 returned a seed-corrected z-score of 0.226.

For AAUACGAUGACAAUAAGGC against FAM200A, the seed-corrected z-score stood at -0.251.

UUCCGGAUUACACCAGUGC against FAM171A2 came in with a seed-corrected z-score of 0.108.

The sequence UUUCGUCAACAGUUCAAUC against USP34 yielded a seed-corrected z-score of -0.287.

UCUGUGAGCAGUUUCCACU against SOX21 yielded a seed-corrected z-score of -2.74.

UCUGUGAAAAUCUUCCACG against ZNF174 registered a seed-corrected z-score of 0.076.

For the sequence UCUUGAAUUGAGCAAGUCC against MGAT5, the seed-corrected z-score was 0.401.

Regarding AUGUGGAUCAGAAGUAUCA against OR2T10, the seed-corrected z-score was found to be 0.476.

Take UCUCUUCAUACUUAUUAGC against TEX43: the seed-corrected z-score was -2.3.

UAUAGAACAAGGUAAAUCC against MTF2 had a seed-corrected z-score of 0.208.

The sequence UGAAUGUCUUGCGAUUUGC against CADM2 came in with a seed-corrected z-score of 0.122.

With UCAGAAGUAACAGCAGAUC against FANCG, the seed-corrected z-score was 0.307.

In the case of UUAAGAGUGACUCAAUUUG against MGAT2, the seed-corrected z-score is -0.219.

For UUUGUAAUCAUACGGACAG against ZFAND5, the seed-corrected z-score was 0.868.

The sequence UGUGCUAUAAGAGAUCCAG against TANC2 displayed a seed-corrected z-score of -0.454.

Sequence UAGAGAGACAGGGUGCAGG against C1orf162 had a seed-corrected z-score of -2.87.

UCAUAGUCGAUCACCACUG against COL23A1 had a seed-corrected z-score of -0.458.

As for UAUCUUGUGGUGGUAGAGC against METTL23, the seed-corrected z-score was 0.782.

In the case of UGUCUUGUAGAUUUCCACC against TATDN1, the seed-corrected z-score is -0.0339.

The sequence UAGGUGUGCAUCAUAGUAA against C11orf94 displayed a seed-corrected z-score of -0.539.

On to UAAGGGUCCUUCCAUGGCC against PVRIG, for which the seed-corrected z-score was 0.201.

Take UUCGACCCAAGGUUUGUGC against DBF4: the seed-corrected z-score was 0.865.

The sequence AUUCUGUUCAAACAUCUGG against EXOC3 yielded a seed-corrected z-score of -2.38.

UCAACUUCCAUGAUUUUCC against IGF2BP2: the seed-corrected z-score was -0.332.

For the sequence AUUCGGGAUAUAUAGAUUG against LIN7C, the seed-corrected z-score is 0.308.

UUUGUGCUUAACUGGCUGG against RPL12: the seed-corrected z-score was -2.56.

The values above are taken from PubChem BioAssay AID1159506 (National Center for Advancing Translational Sciences (NCATS), 2015).
